Experimental findings from PubChem BioAssay (Tox21) are described below.

Results filed as inconclusive are left out. Entries that show only a call come without a potency. Active and inactive are the calls of the source. Calls follow the shape of the full dose curve.

Sequence of Beta-2 adrenergic receptor (Homo sapiens) (P07550 whole entry, looked up): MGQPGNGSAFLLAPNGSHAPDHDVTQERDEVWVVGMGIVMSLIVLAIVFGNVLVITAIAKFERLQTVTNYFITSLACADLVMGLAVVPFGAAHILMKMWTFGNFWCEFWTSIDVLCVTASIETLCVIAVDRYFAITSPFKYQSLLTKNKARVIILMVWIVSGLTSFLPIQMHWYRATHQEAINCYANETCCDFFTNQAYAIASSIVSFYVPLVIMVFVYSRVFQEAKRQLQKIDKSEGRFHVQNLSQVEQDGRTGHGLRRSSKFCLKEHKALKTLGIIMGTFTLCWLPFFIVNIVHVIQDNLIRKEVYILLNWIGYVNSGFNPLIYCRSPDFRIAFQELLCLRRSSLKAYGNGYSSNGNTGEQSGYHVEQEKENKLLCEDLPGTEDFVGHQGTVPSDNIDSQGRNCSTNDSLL

The target in the test is Beta-2 adrenergic receptor (Homo sapiens) (UniProt P07550). Kind of test: Adrenergic beta2 receptor (ADRB2) small molecule agonists, cell-based qHTS assay (AID 1963593).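 Also: CHO cells stably overexpressing human ADRB2.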 Conditions: CHO-ADRB2 cells, cAMP HTRF, 30 min; series mostly up to 92.4 µM. The essentials:
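CHO cells stably over-expressing ADRB2 were plated overnight at 37C, then dosed with compounds plus a stimulation mix containing 100uM IBMX and 25uM Ro-20-1724 for 0.5hr at room temperature. cAMP was measured by HTRF competition, 1hr.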
As to `CC(C)[C@H](C(=O)O[C@H](C#N)c1cccc(Oc2ccccc2)c1)c1ccc(Cl)cc1`, the Potency result was “inactive”.

With `CCC(C(N)=O)N1CCCC1=O` (stereo unspecified), the Potency entry was “inactive”.

Take `O=C(O)CCCCCCNC1c2ccccc2CCc2ccccc21`: the Potency result is “inactive”.

As for `COP(=O)(OC)O/C(=C\Cl)c1cc(Cl)c(Cl)cc1Cl`, the Potency entry was “inactive”.

For `O=C(N/N=C/c1ccc([N+](=O)[O-])o1)c1cc([N+](=O)[O-])cc([N+](=O)[O-])c1O`, the Potency result is “inactive”.

Regarding `ClC(Cl)C(Cl)Cl`, the Potency result was “inactive”.

As for `CCCCCCCCCCCCN(C)C`, the Potency entry is “inactive”.

With `Cc1cccc2sc3nncn3c12`, the Potency result is “inactive”.

As to `CCOP(=O)(OCC)O/C(=C/Cl)c1ccc(Cl)cc1Cl`, the Potency entry is “inactive”.

Take `O=C(CBr)Nc1ccc(Cl)cc1C(=O)c1ccccc1F`: the Potency entry is “inactive”.

As to `Nc1ccc(Cl)cc1C(=O)c1ccccc1F`, the Potency entry was “inactive”.

For `N#CCCl`, the Potency result was “inactive”.

For `CCCCCCCCCCCCCN1CC(C)OC(C)C1` (stereo unspecified), the Potency result is “inactive”.

With `CCN(CC)c1c([N+](=O)[O-])cc(C(F)(F)F)c(N)c1[N+](=O)[O-]`, the Potency result is “inactive”.

As for `O=C(Nc1ccc2[nH]ccc2c1)c1cc2cc(F)ccc2n1Cc1cccc(F)c1`, the Potency result was “inactive”.

Consider `COP(=S)(OC)Oc1c(Cl)cc(C)cc1Cl`, for which the Potency entry is “inactive”.
